CYP2C19 inhib – blockers of cytochrome P450 2C19 activity – biochemical, luminescence, ADME assay, primary screen; 21% of 96,000 active; inhibition, % at 5 µM; AID 778, 2007; CYP2C19 Supersomes, luciferin-H EGE luminescence, 30 min; P33261;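 active means CYP2C19 inhibition above a set limit at 5 µM in the primary screen, cut at about 50% in these data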
PostGolgi yeast – phenotypic screen on post-Golgi transport, primary screen. AID 739, 2007. 0.9% of 98,000 active. inhibition, % at 10 µM. post-Golgi transport phenotypic cell assay;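 further: yeast cells grown in 1536-well plates; yeast grown about 18 h at 30C before absorbance read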
CYP2C9 activ – human CYP2C9 activators, primary screen, biochemical, luminescence | 1.4% of 96,000 active | AID 1024, 2008 | recombinant CYP2C9, luciferin-H conversion; hits give high values; factor 1 = untreated enzyme, 0 = blocked | activation factor at 5 µM;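 active means activation factor of 2 or more for CYP2C9 at a 5 µM dose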
Target sequence (P11712 whole entry, looked up): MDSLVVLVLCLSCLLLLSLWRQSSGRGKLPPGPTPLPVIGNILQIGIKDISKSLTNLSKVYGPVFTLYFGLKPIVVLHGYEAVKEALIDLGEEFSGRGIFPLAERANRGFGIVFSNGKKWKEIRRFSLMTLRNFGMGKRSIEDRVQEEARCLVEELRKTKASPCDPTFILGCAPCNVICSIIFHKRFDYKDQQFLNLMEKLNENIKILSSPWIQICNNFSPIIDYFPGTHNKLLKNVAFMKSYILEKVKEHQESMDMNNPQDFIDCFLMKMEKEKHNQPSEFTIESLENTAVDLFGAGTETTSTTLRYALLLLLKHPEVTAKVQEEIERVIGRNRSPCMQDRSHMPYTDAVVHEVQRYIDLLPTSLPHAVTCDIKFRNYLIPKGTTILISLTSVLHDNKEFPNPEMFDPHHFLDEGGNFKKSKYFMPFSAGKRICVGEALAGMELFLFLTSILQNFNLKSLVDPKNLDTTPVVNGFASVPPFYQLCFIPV
CYP2C9 inh – blockers of cytochrome P450 2C9 activity – biochemical, luminescence, ADME assay, primary screen | P11712 | CYP2C9 Supersomes, luciferin-H conversion | inhibition, % at 5 µM | 20% of 96,000 active | AID 777, 2007;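 active means blocking of liver enzyme CYP2C9 beyond about 50% at 5 µM, limit read from the data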
PostGolgi ctrl – growth inhibition of yeast control strain, primary screen, counter-screen for post-Golgi transport modulator project | efflux-deficient yeast background strain, growth absorbance A615, 16 h | inhibition, % at 10 µM | 5% of 98,000 active | AID 738, 2007
CYP2C19 activ – human CYP2C19 activators, primary screen, biochemical, luminescence. 96,000 tested, under 10 active. activation factor at 5 µM. AID 1025, 2008. recombinant CYP2C19, luciferin-H EGE luminescence; hits give high values; 0 = fully inhibited enzyme, 1 = untreated enzyme;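 active means activation factor of at least 2 at 5 µM in the primary screen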
Of the large screens only hits and unclear results are named; the others gave an inactive call. A selection: hits, their analogues and other compounds. The true share with any hit is near 32%. Unless noted, no stated cut-off is given here; in the data, active means inhibition above about 30%; inactive means the rest.

COc1ccc(S(=O)(=O)N2CCCCC2)cc1	none
CCOC(=O)C1CCCCN1Cc1cc(Cl)ccc1O (stereo not given)	CYP2C19 inhib 98.9, CYP2C9 inh 94.3
COc1ccccc1NC(=O)CCC(=O)O	CYP2C9 inh 56
Cc1cc(C)n(C(=O)c2ccc(C)c(S(=O)(=O)N3CCCC3)c2)n1	CYP2C19 inhib 73, CYP2C9 inh 55, PostGolgi ctrl 32
C[C@H](N)c1nnc(SCc2ccc(Cl)cc2Cl)o1	CYP2C19 inhib 100, CYP2C9 inh 82
O=C(CSCc1cccc(F)c1)N1CCN(c2ccccc2)CC1	CYP2C19 inhib 52, CYP2C9 inh 58
Cc1cc(-n2c(C)cc(C(=O)CSc3nnc4sc5ccccc5n34)c2C)no1	CYP2C19 inhib 87
CCc1c(O)nc2sc3ccccc3n2c1=O	none
N#Cc1ccc2ccn(CC(=O)NCc3ccccc3)c2c1	CYP2C19 inhib 87.0, CYP2C9 inh 58.9
CCCc1nnc(NC(=O)c2ccncc2)s1	CYP2C9 inh 79.9
CCCn1nc(C(=O)NCc2ccccn2)c2ccccc2c1=O	none
CCCCn1c(=O)n(CC(O)c2ccccc2)c(=O)c2c1ncn2C1CCCC1 (stereo not given)	none
CC1CCN(C(=O)CN(C)S(=O)(=O)c2cccc3nsnc23)CC1	none
CN(C)c1nc(N)nc(CSc2nc3cc(Cl)ccc3o2)n1	none
Cc1ccc(C)c(N2CCN(C(=O)C3CCCN(S(=O)(=O)c4c(C)noc4C)C3)CC2)c1 (stereo not given)	CYP2C19 inhib 73.7, CYP2C9 inh 92.6
O=C(NCC1CCCO1)C1CCC(N2C(=O)c3ccccc3C2=O)CC1 (stereo not given)	CYP2C19 inhib 56, CYP2C9 inh 72
O=C(CCCn1c(=S)[nH]c2ccccc2c1=O)NC1CCCCC1	none
O=C(O)c1cccc(-n2cccc2/C=N/O)c1	none
CCCCCn1c(-c2ccco2)nc2nc3ccccc3nc21	none
COCC(COCCCNC(=O)Nc1ccc(Br)cc1)OC (stereo not given)	none
CCOC(=O)c1[nH]c(C)c(C(=O)N2CCN(c3ccc(F)cc3)CC2)c1C	CYP2C19 inhib 79, CYP2C9 inh 77
COc1ccc(NC(C)=O)cc1NC(=O)CSc1nnc(-c2ccc(F)cc2)n1N	none
CCOc1ccccc1NC(=O)CCN1CCN(S(=O)(=O)c2ccc(Br)cc2)CC1	CYP2C19 inhib 63
COC(=O)C1C(=O)c2c([nH]c(C(=O)OC3CCCC3C)c2C)CC1C (stereo not given)	CYP2C9 inh 56
COC(=O)c1sccc1NC(=O)c1cc(-c2ccc(C)cc2)nc2ccccc12	none
COc1cccc(CC(C(=O)Nc2cc(C)ccc2C)c2nn[nH]n2)c1OC (stereo not given)	none
COc1ccc(OC)c(NC(=O)c2c(NC(=O)c3ccco3)sc3c2CCC3)c1	none
CCCOc1c(OC)cccc1C1CC(=O)Nc2cc3c(cc21)OCCO3 (stereo not given)	CYP2C9 inh 68
Cc1ccc(NC(=O)Cn2c(/C=C/c3ccccc3)nc3ccccc32)cc1C	CYP2C19 inhib 85, CYP2C9 inh 100
Cc1cccc(N(CC(=O)N/N=C/c2cc([N+](=O)[O-])ccc2Cl)S(C)(=O)=O)c1C	CYP2C19 inhib 53
CCN(CC)CCCNc1oc(-c2cccc(Cl)c2)nc1C#N	none
O=C(O)C1CC=CCC1C(=O)Nc1ccccc1Cl (stereo not given)	none
O=C(c1cccc(Cl)c1)N1CCN(C(=O)c2ccco2)CC1	none
Cc1ccc(N(CC(=O)Nc2ccc(S(=O)(=O)N3CCOCC3)cc2)S(C)(=O)=O)cc1C	CYP2C19 inhib 77.0, CYP2C9 inh 98.0
CC(C)CNC(=S)NNC(=O)c1csc2c1CCC(C)C2 (stereo not given)	CYP2C19 inhib 52.2
COc1ccc(CNC(=O)Cn2c(=O)oc3ccccc32)cc1OC	none
Cc1[nH]n(-c2ccccc2)c(=O)c1C(C[N+](=O)[O-])c1ccc(Br)cc1 (stereo not given)	CYP2C19 inhib 53, CYP2C9 inh 95
CC(=O)Nc1ccc(S(=O)(=O)NC2(C(F)(F)F)C(=O)Nc3c2c(=O)[nH]c(=O)n3C)cc1 (stereo not given)	none
Cc1ccn2cc(CNS(=O)(=O)c3ccc4c(c3)OCCO4)nc2c1	none
CC(CNCc1ccc2c(c1)OCO2)NCc1ccc2c(c1)OCO2 (stereo not given)	CYP2C19 inhib 67
Cc1cc(=O)n2c(n1)OC(CO)C2 (stereo not given)	none
CCN(Cc1ccccc1)S(=O)(=O)c1nc2nc(C)c(C)c(C)n2n1	none
O=c1[nH]nc(Cc2ccc(-c3ccccc3Cl)o2)c2ccccc12	none
Cn1c(C(=O)O)c(CC(=O)Nc2ccc(F)cc2F)c2ccccc21	CYP2C19 inhib 78, CYP2C9 inh 95
CCCOC1(NC(=O)c2ccccc2)C(C)=CC(=O)C=C1C	none
Cc1nc2sc(C(c3ccccc3)N3CCN(c4ccccc4F)CC3)c(O)n2n1 (stereo not given)	CYP2C19 inhib 66
CC1(C)NC(=O)N(CC(O)COC2CCCCC2)C1=O (stereo not given)	CYP2C19 inhib 82
O=S(=O)(NCc1ccc2c(c1)OCO2)c1cnc[nH]1	CYP2C19 inhib 70, CYP2C9 inh 92
O=C(O)CCC(=O)Nc1ccc(Br)cn1	CYP2C19 inhib 50.2
Cc1ccc(NS(=O)(=O)c2cc(C(=O)NCCSc3ccc(C)cc3)ccc2C)cc1	CYP2C19 inhib 67, CYP2C9 inh 78, PostGolgi ctrl 36
Cc1nn(Cc2ccc(C(=O)Nc3ccc(C(=O)OC(C)C)cc3)o2)c(C)c1Cl	CYP2C9 inh 63

Screens as filed in PubChem.
